This passage reports INHIBITION results from ChEMBL document CHEMBL4513216, “Probing the Open Global Health Chemical Diversity Library for Multistage-Active Starting Points for Next-Generation Antimalarials” (ACS Infect Dis, 2020).

Structures are written as SMILES. The whole screen tested about 69,000 compounds, of which about 8,600 (12%) showed an effect of 50% or more. The list comes from a sample in which strong results are over-represented; it also holds similar structures and randomly drawn compounds.

The test concerns Plasmodium berghei. Put plainly: Screen against P. berghei liver stage (PbLuc), transformed with Luciferase, at 10uM. The test is classed as functional, HepG2. To be noted: tested at 10 uM.
As for `CCn1nc2nc(SCC(=O)O)cc(C(F)F)c2c1C`, the INHIBITION is listed as 20.4%.
As to `CC(C)N1CCC(C(=O)N2CCN(c3cccc(C(=O)O)c3)CC2)CC1`, the INHIBITION is 43.9%.
Under `CC(=O)Nc1ccc(-n2cncn2)c(F)c1` stands -6.91%; under `CSCc1noc(CNC(=O)C2CCN(C(C)C)CC2)n1`, 8.51%.
For the molecule `Cc1nc(C(=O)N2CCOC(Cc3ccc(F)cc3)C2)co1` (configuration not stated), the INHIBITION is recorded as -23.4%.
Consider `CC(=O)N1CCCCC1c1nnc2n1CCNC2` (configuration not stated), for which the INHIBITION is recorded as 38.3%.
`Cc1ccc(N2CCCN(C(=O)CCC3CCCO3)CC2)nn1` (configuration not stated): the INHIBITION stood at -14.6%.
In the case of `O=C(CC1CC1)N1CCC2(COCc3cnc(N4CCOCC4)nc32)C1` (configuration not stated), the INHIBITION was found to be 61.4%.
In the case of `Cc1nc(NS(=O)(=O)c2cccc(F)c2C)no1`, the INHIBITION was 74.5%.
As to `CN(C)C(CNC(=O)NCCOc1ccccc1)c1ccco1` (configuration not stated), the INHIBITION was -90.7%.
Regarding `COCCN1CC[C@@H](O)[C@@H]1Cc1ccccc1`, the INHIBITION was found to be 6.32%.
`CCN(CC)CCCNC(=O)Nc1c(C)cccc1C(C)C`: the INHIBITION is given as 7.3%.
On to `COc1c(CNC2CCC(O)CC2)c(C(C)C)nn1C` (configuration not stated), for which the INHIBITION is recorded as -18.8%.
As for `Cc1nc(C)c(C(=O)N2CCc3nnc(C4CCCCN4C)n3CC2)s1` (configuration not stated), the figure is -12.4%; as for `OC1(CN(Cc2cccnc2)C2CCCCC2)CNCCOC1` (configuration not stated), 41.8%.
`Cc1noc(C2CN(S(=O)(=O)C3CC3)Cc3ccnn3C2)n1` (configuration not stated): the INHIBITION is reported as 34.6%.
Under `c1ccc(-c2nnc(CNCCn3cccn3)o2)cc1` stands 32.6%; under `CC(Nc1cccc2c1OCCO2)C(=O)NC(N)=O` (configuration not stated), -45.2%.
Regarding `Cc1cc(C(=O)N(C)Cc2cnn(C)c2C)n(C)n1`, the INHIBITION is 68.9%.
Consider `CN(C)S(=O)(=O)N1CCC2(CCCN(Cc3ccc(F)cc3)C2=O)C1` (configuration not stated), for which the INHIBITION turned out to be 36.8%.
Under `O=c1oc(-c2cccs2)nn1CC(O)c1ccc(F)cc1` (configuration not stated) stands -23.5%.
Regarding `COc1ccc(CN(C)CCS(=O)(=O)c2ccc(Cl)cc2)cc1OC`, the INHIBITION is 68.8%.
Take `COCC(O)CN(C)C(=O)NCc1ccc(S(C)(=O)=O)cc1` (configuration not stated): the INHIBITION is given as 29.4%.
As for `O=C(NCCCn1nc2ccccn2c1=O)Nc1ccc(F)cc1F`, the figure is -17%; as for `Cc1nc(NC(=O)C2(C)CN(C)CCO2)sc1C` (configuration not stated), 4.3%.
As for `NC(=O)NC(=O)CCSCc1coc(-c2cccc(Cl)c2)n1`, the INHIBITION amounted to 5.91%.
Turning to `Cc1cccc(-n2ncc3c2CCCC3NCc2cccc(O)c2)c1C` (configuration not stated), the INHIBITION came out at 31.9%.
Under `N#CCCCS(=O)(=O)N1CCC(CSc2ccccc2)C1` (configuration not stated) stands -18.7%; under `Nc1ccnc(CNc2cc(F)ccc2OCC2CCCO2)n1` (configuration not stated), 54.4%.
Regarding `O=C(NCC1CCOCC1)[C@@H]1C[C@@H]2[C@@H](CCN2Cc2nccs2)O1`, the INHIBITION was found to be 21.1%.
With `c1cncc(COCc2nnc3n2CCN(Cc2ccco2)C3)c1`, the INHIBITION was 53.4%.
Under `O=C(c1ccc(Cl)s1)N1CCC2(COc3ncccc3S(=O)(=O)N2)C1` (configuration not stated) stands 2.69%; under `COCCNC(=O)[C@H]1C[C@@H]2CCN(c3nncs3)C[C@H]2O1`, 18.5%; under `CCc1nnc2n1CCN(C(=O)c1cc(C)n(-c3ccccc3)c1C)C2`, 5.9%.
As for `CCc1c(C)n(CCOC)c2nc3ccccc3n2c1=O`, the figure is -7.81%.
As for `Cc1ccc2c(n1)N(CC(C)C)CCN(S(C)(=O)=O)C2`, the INHIBITION is 67.2%.
On to `CCN1C(=O)CCC12CCC(NC(=O)NCc1cccnc1)CC2` (configuration not stated), for which the INHIBITION is 25.8%.
Under `CN1CCN(Cc2nnc(C3CCN(C4CCCCC4)CC3)n2C)CC1` stands -10.9%.
Regarding `COc1ccc(C(=O)N2CCCS2(=O)=O)cc1OC`, the INHIBITION is given as 5.03%.
Regarding `O=C(CN1CCN(CCO)CC1)NCc1ccc(Cl)s1`, the INHIBITION amounted to 53.8%.
For `COCC(O)CNC(=O)Nc1c(F)cc(F)cc1-c1ccccc1` (configuration not stated), the INHIBITION came out at 1.19%.
Take `COc1ccc(C)cc1NC(=O)Nc1cnc(O)nc1O`: the INHIBITION was 0.29%.
In the case of `COCCc1noc(CN(C)c2nc(C)nc(C)c2C)n1`, the INHIBITION is recorded as 47.6%.
In the case of `Cc1nccn1C1CCCN(C(=O)c2ccnc(-n3ccnc3)c2)C1` (configuration not stated), the INHIBITION was 18.2%.
Regarding `CCc1ncc2c(n1)CN(C(=O)CNC(=O)c1ccccc1)C2`, the INHIBITION amounted to 30.3%.
As for `CCC(=O)N1CCC2(COCc3cnc(NCc4ccco4)nc32)C1` (configuration not stated), the figure is 6.55%.
Consider `Cc1noc(C)c1CN1CCN(c2ccnc(-c3ccccc3)n2)CC1`, for which the INHIBITION came out at 62.5%.
In the case of `O=C(Nc1cnn(CCN2CCOCC2)c1)c1ccccc1O`, the INHIBITION is reported as 55.9%.
In the case of `CN(C)c1ncccc1CNS(=O)(=O)c1ccc(F)c(F)c1`, the INHIBITION is reported as 11.2%.
Turning to `O=C1NC2(CCN(CCO)CC2)CC1c1ccccc1` (configuration not stated), the INHIBITION was 21.6%.
On to `Nc1nccnc1C1CN(C(=O)c2cnccn2)CCO1` (configuration not stated), for which the INHIBITION was -9.32%.
As for `CC(C)(O)CN1CCN(C(=O)c2ccc(Cl)c3cccnc23)CC1`, the INHIBITION is recorded as 36.9%.
With `Cc1ccc(C(C)NC(=O)CCc2cnn(C)c2)cc1F` (configuration not stated), the INHIBITION is listed as 33%.
Take `CC(C)c1cc(C2CCN(C(=O)Cn3nc4ccccc4n3)CC2)[nH]n1`: the INHIBITION is recorded as 53.2%.
As for `Cc1noc(C)c1S(=O)(=O)N1CCc2nc(C3CCNCC3)ncc2C1`, the figure is 34%; as for `COc1ccc(OC)c(Sc2ncccc2C(=O)NCC2CC2)c1`, 23.3%; as for `Cc1nc2[nH]cnc(Nc3ccn(C)n3)c-2n1`, 25.9%.
Regarding `O=C(CCCSc1ccc(NC(=O)C2CC2)nn1)NCC1CCCO1` (configuration not stated), the INHIBITION is on record as 34.6%.
In the case of `Cc1cc(CN2CCC(CNS(=O)(=O)c3ccccc3F)CC2)c(C)o1`, the INHIBITION was found to be 14.4%.
For the molecule `CC(C)(C)n1nnnc1CN(Cc1ccccc1)Cc1ccc(Cl)cc1`, the INHIBITION worked out at 81.4%.
Under `COCC(=O)N1CCCN(Cc2cc(O)c3ccccc3n2)CC1` stands 32.1%.
As for `CCN(Cc1ccoc1)C(=O)NC1CCN(CC=C(C)C)CC1`, the figure is 57.2%; as for `CC(C)N1CCc2c(CNC(=O)c3nccn3C)cncc2C1`, 24%; as for `CS(=O)(=O)c1cccc(C(=O)N2CCCC(n3cccn3)C2)c1` (configuration not stated), 1.94%.
Turning to `COc1cccc(C(=O)N2C[C@@H](c3ccccc3)[C@@H]3NCCCC[C@@H]32)c1`, the INHIBITION stood at 5.11%.
Turning to `OC1(c2ccc(F)cc2)CCN(Cc2ccccc2N2CCCC2)CC1`, the INHIBITION is listed as 43.4%.
On to `CC(C)(C)C(CCO)NC(=O)Nc1ccncc1` (configuration not stated), for which the INHIBITION stood at 60.2%.
Regarding `COCCN1C(=O)CC(c2cccnc2)C12CCN(C)CC2` (configuration not stated), the INHIBITION came out at 27.6%.
As for `Cc1cnn(CC2CCCCN2C(=O)c2ccc3[nH]cnc3c2)c1` (configuration not stated), the INHIBITION stood at 5.7%.
For the molecule `CCCS(=O)(=O)N1CCC2(CC1)CC(=O)N(Cc1cc(F)cc(F)c1)C2`, the INHIBITION stood at 17.1%.
As for `CCc1ccc(NC(=O)CC2Cn3ncnc3NC2=O)cc1` (configuration not stated), the INHIBITION turned out to be -4.76%.
For the molecule `COc1ccc(NC(=O)CCSc2ccc3nncn3n2)c(OC)c1`, the INHIBITION is on record as 28.1%.
